Screening data: PubChem, National Center for Advancing Translational Sciences (NCATS)
Pol eta inh: blocks human DNA polymerase eta activity | Q9Y253 | recombinant Pol eta, fluorescent DNA replication assay | Potency, µM (highest dose often 114 µM), actives largely listed as inhibitors | hit rate 1.2% among 390,000 | AID 588591
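Fluorescent replication assay: 50 nM final substrate added after a 15 min room-temperature compound preincubation with 10 nM enzyme. Signal taken at 0 min and again at 10 min.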
TDP1 block: inhibitors of human tyrosyl-DNA phosphodiesterase TDP1. recombinant TDP1, AlphaScreen DNA substrate cleavage. Potency, µM (doses to about 130 µM), usual class: inhibitors. hit rate 0.28% among 350,000. AID 485290; further: nearly all actives have a fitted effect of over 40% in size
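Compounds were preincubated with Tdp1 (1 nM final) for 15 min at room temperature before substrate (15 nM final) started a 5 min reaction; beads (10 ug/ml final) were then added for 10 min before AlphaScreen detection.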
FEN1 inh: blocks human flap endonuclease 1; P39748; Recombinant FEN1 flap cleavage, fluorescence, 15 min; Potency, µM (top dose mostly 114 µM), usual class: inhibitors; hit rate 0.35% among 390,000; further: nearly all actives have a fitted effect of over 65% in size
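Enzyme 10 nM, 15 min RT preincubation with compound; start with substrate 50 nM final; reads at 0 and 15 min; qHTS titration, four-parameter Hill fit.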
POLI inh: inhibitors of human DNA polymerase iota; Pol iota fluorescent replication assay, 10 min; AID 588590; Q9UNA4; Potency, µM (doses to about 115 µM), usual class: inhibitors; hit rate 1% among 390,000
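Fluorescent replication assay read twice, at 0 min and 10 min after adding 50 nM (final) substrate. Enzyme (10 nM) and compounds were first incubated 15 min at room temperature; enzyme-free buffer wells were negative controls.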
POLK inh: blocks human DNA polymerase kappa activity. Potency, µM (doses to about 107 µM), actives largely listed as inhibitors. purified Pol kappa, fluorescent DNA synthesis assay, 10 min. hit rate 0.53% among 400,000. Q9UBT6
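Activity was followed as the change in fluorescence between reads at 0 and 10 min after starting the reaction with 50 nM substrate. Beforehand, 10 nM polymerase had been preincubated with compound for 15 min at room temperature.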
Pol beta inh: DNA polymerase beta (human) inhibition. Pol beta primer extension/strand displacement, fluorescence kinetic. Potency, µM (highest dose often 114 µM), hits mostly inhibitors. hit rate 1.3% among 340,000. AID 485314
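Preincubation: enzyme (10 nM) with compound, 15 min, RT. Reaction: substrate added to 50 nM final. Reads: 0 and 10 min. Analysis: normalized, Hill fit.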
TbPGK inh: TbPGK inhibition, hit validation; shares compounds with POLK inh; TbPGK coupled GAPDH assay, Kinase-Glo luminescence; Potency, µM (doses to about 57.5 µM), most hits filed as inhibitors; hit rate 79% among 500; AID 686980; further: nearly all actives have a fitted effect of over 65% in size
Pol iota confirm: Confirm cherry-picked inhibitors of human polymerase iota; shares compounds with POLK inh; Pol iota primer extension, TAMRA/BHQ fluorescence; Potency, µM, hits mostly inhibitors; hit rate 77% among 1,500
Large screens that a line does not name were inactive (follow-up assays come after a bar, where shown). An excerpt weighted towards active compounds, which were near 2.4% of everything screened. The call rests on the fitted dose curve; in most records, active means well fitted curve in the direction sought with a large enough effect; inconclusive means small, poorly fitted or top-dose-only effect, or another doubt; inactive means no such curve, though single readings can be large; an effect the other way counts as inactive or inconclusive.

C=C(C)Cn1c(=O)c2c(nc3n2CCN3c2ccc(F)cc2)n(C)c1=O	POLI inh inconclusive, Pol beta inh inconclusive
O=C(CNC(=O)c1ccc2cc[nH]c2c1)OC(C(=O)Nc1cc(C(F)(F)F)ccc1Cl)c1ccccc1 (stereo not given)	none (no result: Pol eta inh, FEN1 inh, POLI inh, POLK inh, Pol beta inh)
Cc1ccc(-c2cc(C(=O)Nc3nccs3)c3ccccc3n2)c(C)c1	FEN1 inh inconclusive
COc1ccc(C(=O)O/N=C(\N)c2ccccn2)cc1	none (no result: TDP1 block) | TbPGK inh 5.2µM
COc1ccc(C(=O)NNC(=O)c2ccccn2)cc1	none | TbPGK inh 5.2µM
COc1ccc(OC)c(NC(=O)Cn2c(=O)cc(-c3ccccc3)c3c(C)nn(C)c32)c1	Pol eta inh inconclusive, Pol beta inh inconclusive | Pol iota confirm 47
O=S(=O)(Cc1cc(NCc2ccccc2)nc(-c2ccccn2)n1)c1ccccc1	none
Cc1cc(C)c2nc(NC(=O)C3CC(=O)N(Cc4ccco4)C3)sc2c1 (stereo not given)	none
O=C(O)CCN1C(=O)/C(=C2\C(=O)N(Cc3ccc(F)cc3)c3ccccc32)SC1=S	none
CCN(C(=O)c1cnc(N2CCOCC2)c2ccccc12)c1cc(C)ccc1C	none
Cc1ccc(OCC(=O)Nc2sc3c(c2C#N)CC(C)(C)NC3(C)C)cc1	none
Cc1ccc(C(=O)O/N=C(\N)c2ccccn2)c(C)c1	none | TbPGK inh 7.3µM
CSc1ccc(C=NNc2ccc(S(=O)(=O)Nc3ccccc3C(=O)O)cc2[N+](=O)[O-])cc1	Pol eta inh inconclusive, POLI inh 25µM, POLK inh inconclusive (no result: Pol beta inh) | TbPGK inh 4.1µM
CC(C)(C)c1ccc(OCCn2c(CCNC(=O)C3CCCCC3)nc3ccccc32)cc1	FEN1 inh inconclusive, POLI inh inconclusive (no result: Pol eta inh, Pol beta inh)
CNC(=O)C1CC(=O)N(CCCc2ccccc2)C(=Nc2ccccc2)S1 (stereo not given)	none
O=C(CCO)c1ccc(O)cc1	Pol eta inh 3.5µM, TDP1 block inconclusive, FEN1 inh 22µM, POLI inh 5µM, POLK inh 8.9µM, Pol beta inh inconclusive | TbPGK inh 1.6µM
O=C(O)C1Nc2ccc(Br)cc2C2C=CCC12 (stereo not given)	Pol eta inh 3.2µM, FEN1 inh inconclusive, POLI inh inconclusive, POLK inh 10µM, Pol beta inh 1.6µM (no result: TDP1 block) | TbPGK inh 18µM
COc1cccc(-c2nc(CS(=O)(=O)CC(=O)Nc3ccc(C)c(Cl)c3)c(C)o2)c1	none
Cc1cccc(NC(=O)C(=O)c2cc(C)n(-c3ccccc3)c2C)c1C	none
O=C(COC(=O)/C=C/c1ccc(F)cc1)NC(=O)NCc1ccccc1	none (no result: TDP1 block, FEN1 inh, POLI inh, POLK inh, Pol beta inh)
O=C1Nc2ccccc2C1=Nc1ccc(S(=O)(=O)Nc2nccs2)cc1	Pol eta inh 20µM, FEN1 inh 50µM, POLI inh 8.9µM, POLK inh inconclusive | TbPGK inh 18µM
O=C(O)c1ccc2c(c1)[C@@H]1C=CC[C@@H]1[C@H](c1ccccn1)N2	Pol eta inh 6.3µM, FEN1 inh 32µM, POLI inh 3.5µM, POLK inh 10µM (no result: TDP1 block, Pol beta inh) | TbPGK inh 16µM
N#Cc1nc(NCC(F)F)c2ncn(-c3cc(F)cc(F)c3)c2n1	none (no result: Pol eta inh, FEN1 inh, POLI inh, POLK inh, Pol beta inh)
NS(=O)(=O)c1ccc(NC(=O)/C=C/c2ccco2)cc1	Pol eta inh 20µM, TDP1 block inconclusive, POLI inh 18µM, POLK inh 50µM, Pol beta inh 25µM | TbPGK inh 8.2µM
O=C(CNc1ccc2ccccc2c1)N/N=C/C=C/c1cccc([N+](=O)[O-])c1	Pol eta inh 16µM, POLI inh inconclusive, Pol beta inh inconclusive | Pol iota confirm 75
Cc1ccc(-c2nnc3c4ccccc4c(-c4ccccc4)nn23)cc1	POLI inh inconclusive
Cc1cccc(C(=O)NCc2cn3cccc(C)c3n2)c1	none
N/C(=N\OC(=O)c1ccc(Cl)cc1)c1ccccn1	none | TbPGK inh 15µM
O=C1NC(=Nc2ccc(Cl)cc2)/C(=C/c2ccco2)S1	Pol eta inh 56µM, POLI inh 28µM, POLK inh inconclusive, Pol beta inh 8.9µM (no result: TDP1 block) | Pol iota confirm inconclusive
CCOC(C)(C)C	none (no result: Pol eta inh, FEN1 inh, POLI inh, POLK inh, Pol beta inh)
COc1ccc(-c2nc3cnc(N4CCOCC4)nc3n(C[C@H]3CCCO3)c2=O)cc1	none (no result: Pol eta inh, TDP1 block, FEN1 inh, POLI inh, Pol beta inh)
Cc1ccc(-c2cc(C(=O)Nc3ccc(S(=O)(=O)N4CC(C)OC(C)C4)cc3)[nH]n2)c(O)c1 (stereo not given)	FEN1 inh inconclusive, POLI inh 40µM, POLK inh inconclusive, Pol beta inh 18µM | Pol iota confirm 75
Cc1ccc(NCc2ccc(O)c3ncccc23)c(F)c1	none (no result: Pol eta inh, FEN1 inh, POLI inh, POLK inh, Pol beta inh)
CCOc1ccc(C(=O)Nc2cc(C)ccn2)cc1	none | TbPGK inh 16µM
Cc1ccc(C(=O)Nc2nc(-c3ccccn3)cs2)o1	none
C=C(C)C(=O)OCCCCCCOc1ccc(C(=O)O)cc1	Pol eta inh 35µM, TDP1 block 25µM, POLI inh 14µM, POLK inh 25µM, Pol beta inh 71µM | TbPGK inh 9.2µM
Cc1ccc(NS(=O)(=O)c2cc3c(cc2N2CCCCC2)NC(=O)CC3)cc1C	none (no result: Pol eta inh, FEN1 inh, POLI inh, POLK inh, Pol beta inh)
CCC1CCC2(C1)N=C(Nc1nc3ccccc3o1)NC1=C2C(=O)CCC1 (stereo not given)	none (no result: Pol eta inh, FEN1 inh, POLI inh, POLK inh, Pol beta inh)
O=c1c2ccccc2cnn1-c1nc2ccccc2[nH]1	none | TbPGK inh 5.8µM
COc1cc(OC)c(/C=C/c2cc3ccccc3c[n+]2C)c(OC)c1	FEN1 inh inconclusive, POLI inh inconclusive (no result: Pol eta inh, TDP1 block, Pol beta inh)
COc1ccc(C(=O)CSc2nc3cc(C(=O)NC4CCCC4)ccc3c(=O)n2CC2CCCO2)cc1 (stereo not given)	none
Cc1ncc2c(c1O)COP(=O)(O)OC2	none (no result: Pol eta inh, FEN1 inh, POLI inh, Pol beta inh)
O=C(CNC(=O)c1cccs1)N/N=C/c1ccco1	none
CNCc1ccccc1Sc1ccc(O)c(O)c1	FEN1 inh inconclusive, POLI inh 28µM, POLK inh 79µM, Pol beta inh inconclusive (no result: TDP1 block) | Pol iota confirm 75
COc1ccc(C2C(C(=O)Nc3cccnc3)=C(C)Nc3nc(SCc4ccccc4)nn32)cc1 (stereo not given)	Pol beta inh inconclusive
COc1ccc(CCNC(=O)c2ccc(-n3c(C)cc4c3CCC(C)C4)cc2)cc1OC (stereo not given)	none
CCC1CCc2c(sc(NC(=O)C3CC=CCC3C(=O)O)c2C#N)C1 (stereo not given)	Pol eta inh inconclusive, Pol beta inh 79µM | TbPGK inh inconclusive
C/C(=N\NC(=O)c1cc2ccccc2cc1O)c1cccs1	FEN1 inh inconclusive, POLI inh inconclusive, Pol beta inh inconclusive (no result: TDP1 block)
N/C(=N\OC(=O)c1ccccc1Cl)c1ccccn1	none | TbPGK inh 16µM
